Experimental data from PubChem BioAssay AID1159580 (chemical genetic matrix, 2015).
Where “and” joins values, the source holds several entries; their conditions need not be identical. Identical values can stand only once. Among all 5,500 compounds or so, about 2,000 (36%) were called active. Inconclusive results (about 18%) are left out. No stated cut-off is given here; in the data, active means normalized growth mostly below about 0.91 (no sharp cut-off); inconclusive means no clear call, values can overlap the other calls; inactive means mostly above about 0.92. This is one part of the list.

Assay: chemical genetic growth profiling, strain panel (AID 1159580);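 further: tested at 20 µM; growth read once vehicle control cultures reached saturation at 30 °C; 1 = growth at the plate median or of vehicle wells; lower values mean less growth of the strain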
Conditions: S. cerevisiae deletion strains, growth OD

Measured: normalized growth

CC(=O)O[C@]1(C)CC[C@@]23CC1C(C)(C)[C@@H]2CC[C@H]3C
active: locus YOR184W, strain ser1, active compounds read low 0.846
inactive: locus YAL013W, strain DEP1, active compounds read low 1 | locus YAL021C, strain ccr4, active compounds read low 0.985 | locus YAL026C, strain drs2, active compounds read low 0.979 | locus YAL030W, strain snc1, active compounds read low 0.98 | locus YBL061C, strain skt5, active compounds read low 0.967 | locus YBR009C, strain hhf1, active compounds read low 0.968 | locus YBR021W, strain FUR4, active compounds read low 0.954 | locus YBR023C, strain chs3, active compounds read low 0.961 | locus YBR171W, strain sec66, active compounds read low 0.969 | locus YBR229C, strain ROT2, active compounds read low 1 | locus YBR231C, strain swc5, active compounds read low 0.998 | locus YBR279W, strain paf1, active compounds read low 0.979 | locus YCL011C, strain gbp2, active compounds read low 0.975 | locus YCL016C, strain dcc1, active compounds read low 0.976 | locus YCL029C, strain bik1, active compounds read low 1.03 | locus YCL061C, strain MRC1, active compounds read low 0.985 | locus YCL069W, strain vba3, active compounds read low 0.976 | locus YCR088W, strain abp1, active compounds read low 0.978 | locus YDL005C, strain med2, active compounds read low 0.967 | locus YDL035C, strain GPR1, active compounds read low 0.964 | locus YDL040C, strain nat1, active compounds read low 0.972 | locus YDL074C, strain BRE1, active compounds read low 0.958 | locus YDL101C, strain DUN1, active compounds read low 0.981 | locus YDL185W, strain tfp1, active compounds read low 1.02 | locus YDL192W, strain arf1, active compounds read low 0.971 | locus YDR001C, strain nth1, active compounds read low 0.977 | locus YDR069C, strain doa4, active compounds read low 0.974 | locus YDR101C, strain arx1, active compounds read low 1.02 | locus YDR137W, strain rgp1, active compounds read low 0.944 | locus YDR159W, strain sac3, active compounds read low 0.986 | locus YDR162C, strain NBP2, active compounds read low 0.905 | locus YDR195W, strain ref2 0.995 | locus YDR297W, strain sur2, active compounds read low 0.96 | locus YDR318W, strain mcm21, active compounds read low 0.972 | locus YDR334W, strain swr1, active compounds read low 0.974 | locus YDR335W, strain msn5, active compounds read low 0.975 | locus YDR388W, active compounds read low 1.01 | locus YDR392W, strain spt3, active compounds read low 0.964 | locus YDR502C, strain sam2, active compounds read low 0.979 | locus YEL003W, strain gim4, active compounds read low 0.977 | locus YEL037C, strain rad23, active compounds read low 0.975 | locus YEL061C, strain CIN8 (second series), active compounds read low 0.981 | locus YEL061C, strain CIN8, active compounds read low 0.996 | locus YER015W, strain faa2, active compounds read low 0.974 | locus YER016W, strain bim1, active compounds read low 0.966 | locus YER110C, active compounds read low 1.02 | locus YER111C, strain swi4, active compounds read low 0.967 | locus YER155C, strain BEM2 (second series), active compounds read low 0.974 | locus YER155C, strain BEM2, active compounds read low 0.95 | locus YER167W, strain BCK2, active compounds read low 0.982 | locus YFR010W, strain ubp6, active compounds read low 0.994 | locus YGL078C, strain dbp3, active compounds read low 1.01 | locus YGL086W, strain mad1, active compounds read low 1.02 | locus YGL167C, strain pmr1, active compounds read low 0.977 | locus YGL173C, strain kem1, active compounds read low 0.975 | locus YGL227W, strain vid30, active compounds read low 0.969 | locus YGL240W, strain doc1, active compounds read low 1.01 | locus YGL248W, strain PDE1, active compounds read low 0.934 | locus YGL253W, strain hxk2, active compounds read low 0.981 | locus YGR078C, strain PAC10, active compounds read low 0.946 | locus YGR135W, strain pre9, active compounds read low 0.985 | locus YGR252W, strain gcn5, active compounds read low 0.867 | locus YHR013C, strain ard1, active compounds read low 0.959 | locus YHR027C, strain rpn1, active compounds read low 0.986 | locus YHR030C, strain SLT2, active compounds read low 0.964 and 0.917 | locus YHR079C, strain IRE1 (second series), active compounds read low 1.01 | locus YHR079C, strain IRE1, active compounds read low 0.951 | locus YHR094C, strain hxt1, active compounds read low 1.01 | locus YHR129C, strain ARP1, active compounds read low 0.978 | locus YHR142W, strain chs7, active compounds read low 0.967 | locus YHR200W, strain rpn10, active compounds read low 1 | locus YIL066C, strain RNR3, active compounds read low 0.973 | locus YIL073C, strain SPO22, active compounds read low 0.923 | locus YIL125W, strain kgd1, active compounds read low 1.01 | locus YIR030C, strain dcg1, active compounds read low 0.997 | locus YJL092W, strain hpr5, active compounds read low 0.983 | locus YJL095W, strain BCK1 (second series), active compounds read low 0.981 | locus YJL095W, strain BCK1, active compounds read low 0.84 and 0.968 | locus YJL115W, strain asf1, active compounds read low 0.975 | locus YJL129C, strain trk1, active compounds read low 0.981 | locus YJL134W, strain LCB3, active compounds read low 1.01 | locus YJL154C, strain vps35, active compounds read low 0.962 | locus YJL164C, strain tpk1, active compounds read low 0.978 | locus YJL166W, strain qcr8, active compounds read low 0.978 | locus YJL168C, strain set2, active compounds read low 1.01 | locus YJL187C, strain SWE1 (second series), active compounds read low 0.97 | locus YJR043C, strain POL32, active compounds read low 0.995 | locus YJR066W, strain TOR1, active compounds read low 0.958 | locus YJR075W, strain HOC1, active compounds read low 0.956 | locus YKL009W, strain mrt4, active compounds read low 1.08 | locus YKL068W, active compounds read low 0.998 | locus YKL085W, strain MDH1 (second series), active compounds read low 1 | locus YKL085W, strain MDH1, active compounds read low 1 | locus YKL160W, strain elf1, active compounds read low 0.968 | locus YKL190W, strain CNB1, active compounds read low 1 | locus YKR001C, strain vps1, active compounds read low 0.98 | locus YKR026C, strain gcn3, active compounds read low 0.974 | locus YKR091W, strain srl3, active compounds read low 0.974 | locus YLL001W, strain dnm1, active compounds read low 0.978 | locus YLL026W, active compounds read low 0.971 | locus YLL041C, strain sdh2, active compounds read low 0.973 | locus YLR027C, strain aat2, active compounds read low 0.964 | locus YLR039C, strain RIC1, active compounds read low 0.853 | locus YLR058C, strain SHM2, active compounds read low 0.974 | locus YLR102C, strain apc9, active compounds read low 1.01 | locus YLR113W, strain HOG1, active compounds read low 0.911 | locus YLR221C, strain rsa3, active compounds read low 0.977 | locus YLR258W, strain gsy2, active compounds read low 0.957 | locus YLR262C, strain YPT6 (second series), active compounds read low 0.987 | locus YLR262C, strain YPT6, active compounds read low 0.848 | locus YLR268W, strain sec22, active compounds read low 1.03 | locus YLR320W, strain mms22, active compounds read low 0.981 | locus YLR330W, strain CHS5, active compounds read low 1 | locus YLR342W, strain FKS1 (second series), active compounds read low 1 | locus YLR342W, strain FKS1, active compounds read low 0.995 | locus YLR357W, strain rsc2, active compounds read low 0.989 | locus YLR370C, strain arc18, active compounds read low 0.976 | locus YLR371W, strain rom2, active compounds read low 1.01 | locus YLR384C, strain iki3, active compounds read low 0.977 | locus YLR418C, strain cdc73, active compounds read low 0.864 | locus YML016C, strain PPZ1, active compounds read low 1 | locus YML032C, strain rad52, active compounds read low 0.965 | locus YML120C, strain ndi1, active compounds read low 0.976 | locus YML124C, strain tub3, active compounds read low 0.999 | locus YMR058W, strain fet3, active compounds read low 0.968 | locus YMR078C, strain ctf18, active compounds read low 1.01 | locus YMR125W, strain sto1, active compounds read low 0.966 | locus YMR129W, active compounds read low 0.973 | locus YMR205C, strain PFK2, active compounds read low 0.933 | locus YMR223W, strain ubp8, active compounds read low 0.959 | locus YMR231W, strain pep5, active compounds read low 0.976 | locus YMR263W, strain SAP30, active compounds read low 0.983 | locus YMR307W, strain GAS1, active compounds read low 0.74 | locus YNL067W, strain RPL9B, active compounds read low 0.969 | locus YNL071W, strain lat1, active compounds read low 0.982 | locus YNL183C, strain NPR1, active compounds read low 0.961 | locus YNL209W, strain ssb2, active compounds read low 0.983 | locus YNL233W, strain BNI4, active compounds read low 0.933 | locus YNL248C, strain rpa49, active compounds read low 0.978 | locus YNL250W, strain rad50, active compounds read low 1.01 | locus YNL271C, strain bni1, active compounds read low 1.01 | locus YNL298W, strain CLA4, active compounds read low 1.03 | locus YNL307C, strain MCK1, active compounds read low 1.01 | locus YNL322C, strain KRE1 (second series), active compounds read low 0.952 | locus YNR049C, strain mso1, active compounds read low 0.995 | locus YNR052C, strain pop2, active compounds read low 0.986 | locus YOL012C, strain htz1 0.829 | locus YOL147C, strain pex11, active compounds read low 1 | locus YOR001W, strain rrp6, active compounds read low 0.996 | locus YOR061W, strain CKA2, active compounds read low 1 | locus YOR069W, strain VPS5, active compounds read low 1 | locus YOR070C, strain gyp1, active compounds read low 0.993 | locus YOR080W, strain dia2, active compounds read low 0.967 | locus YOR083W, strain WHI5, active compounds read low 0.979 | locus YOR106W, strain vam3, active compounds read low 0.979 | locus YOR136W, strain idh2, active compounds read low 1.02 | locus YOR144C, strain elg1, active compounds read low 1.01 | locus YOR231W, strain MKK1, active compounds read low 0.958 | locus YOR265W, strain rbl2, active compounds read low 0.999 | locus YOR270C, strain vph1, active compounds read low 0.897 | locus YOR290C, strain snf2, active compounds read low 0.947 | locus YOR316C, strain cot1, active compounds read low 1 | locus YPL051W, strain arl3, active compounds read low 0.976 | locus YPL055C, strain LGE1, active compounds read low 0.937 | locus YPL078C, strain atp4, active compounds read low 0.999 | locus YPL106C, strain sse1, active compounds read low 0.969 | locus YPL240C, strain hsp82, active compounds read low 0.982 | locus YPL256C, strain CLN2, active compounds read low 0.991 | locus YPR119W, strain clb2, active compounds read low 1.01 | locus YPR141C, strain kar3, active compounds read low 1 | locus YPR163C, strain tif3, active compounds read low 1.02 | locus YPR167C, strain met16, active compounds read low 0.98 | strain wtn01, active compounds read low 1.04
